Results on 39 sequences are retold here after article PMC7862700, “An all-to-all approach to the identification of sequence-specific readers for epigenetic DNA modifications on cytosine”.

The first assay has as its target SPI1 (Homo sapiens, UniProt P17947 1-270). In words: DAPPL (digital affinity profiling via proximity ligation, sequencing); 10 mM Tris-HCl pH 7.5, 50 mM NaCl, 1 mM DTT, 4% glycerol, room temperature, 30 min; GST-TFs on glutathione beads, 16-mer random dsDNA library, 0.1% formaldehyde crosslink after washing; high values mean tight binding. The settings on record: protein: recombinant; tags: N-terminal GST; dsDNA, one strand shown. The method in brief:
(§1)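 Binding signal is defined as a hexamer's read frequency for one factor over its frequency for the tag-only sample. To obtain reads, GST-fused human transcription factors were expressed in yeast, captured on glutathione beads, barcoded with DNA and pooled with that sample. Pools met 200 nmole of a 16-mer random double-stranded DNA library in Tris/NaCl/DTT/glycerol buffer for 30 min at room temperature before washing, 0.1% formaldehyde crosslinking, proximity ligation (BsaI/T4 ligase, 1 h, 37 °C), PCR and Illumina NextSeq500 sequencing.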
Turning to AGTGAT, the binding signal is 1.06 fold enrichment (6-mer frequency, TF over GST control). With AGAGGA, the binding signal was 1.22 fold enrichment (6-mer frequency, TF over GST control). With GGGGAA, the binding signal is 1.21 fold enrichment (6-mer frequency, TF over GST control). Consider AGTGGA, for which the binding signal is 1.08 fold enrichment (6-mer frequency, TF over GST control). For the sequence AAAGAG, the binding signal was 1.45 fold enrichment (6-mer frequency, TF over GST control). Regarding AGTGAA, the binding signal is 1.26 fold enrichment (6-mer frequency, TF over GST control). Take GAGGAA: the binding signal was 1.64 fold enrichment (6-mer frequency, TF over GST control). Regarding AGCGGA, the binding signal was 1.26 fold enrichment (6-mer frequency, TF over GST control).

For the sequence GGGAAG, the binding signal was 1.51 fold enrichment (6-mer frequency, TF over GST control). Turning to TGAGGA, the binding signal was 1.07 fold enrichment (6-mer frequency, TF over GST control). On the same count and under the same terms, then GTGTGC, with 1.01 fold enrichment (6-mer frequency, TF over GST control).

With AGTGCG, the binding signal was 1.14 fold enrichment (6-mer frequency, TF over GST control).

In the case of TAGGGA, the binding signal is 1.05 fold enrichment (6-mer frequency, TF over GST control). Take AAGAGG: the binding signal was 1.56 fold enrichment (6-mer frequency, TF over GST control).

In the next assay the target is SPIB (Homo sapiens, UniProt Q01892 1-262). Described as above. The settings on record: protein: recombinant; tags: N-terminal GST; dsDNA, one strand shown. In outline: as §1
Sequence of SPIB (Q01892 whole entry): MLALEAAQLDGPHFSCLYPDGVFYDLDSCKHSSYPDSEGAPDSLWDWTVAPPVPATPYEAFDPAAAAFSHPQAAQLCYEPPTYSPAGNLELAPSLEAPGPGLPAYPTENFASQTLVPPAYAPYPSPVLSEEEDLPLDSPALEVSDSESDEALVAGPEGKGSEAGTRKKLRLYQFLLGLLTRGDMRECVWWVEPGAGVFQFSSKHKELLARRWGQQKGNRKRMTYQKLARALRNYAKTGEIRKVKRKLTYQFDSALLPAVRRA
Consider CGCTGA, for which the binding signal is 1.01 fold enrichment (6-mer frequency, TF over GST control). As to GTGGTG, the binding signal was 1.02 fold enrichment (6-mer frequency, TF over GST control). Still for that read-out and setting: then AGCGTA, with 1.02 fold enrichment (6-mer frequency, TF over GST control); and TCGCAG, with 1.04 fold enrichment (6-mer frequency, TF over GST control).

The next assay concerns the target T1, ELK3 (Homo sapiens, UniProt P41970 1-407).
T1 sequence: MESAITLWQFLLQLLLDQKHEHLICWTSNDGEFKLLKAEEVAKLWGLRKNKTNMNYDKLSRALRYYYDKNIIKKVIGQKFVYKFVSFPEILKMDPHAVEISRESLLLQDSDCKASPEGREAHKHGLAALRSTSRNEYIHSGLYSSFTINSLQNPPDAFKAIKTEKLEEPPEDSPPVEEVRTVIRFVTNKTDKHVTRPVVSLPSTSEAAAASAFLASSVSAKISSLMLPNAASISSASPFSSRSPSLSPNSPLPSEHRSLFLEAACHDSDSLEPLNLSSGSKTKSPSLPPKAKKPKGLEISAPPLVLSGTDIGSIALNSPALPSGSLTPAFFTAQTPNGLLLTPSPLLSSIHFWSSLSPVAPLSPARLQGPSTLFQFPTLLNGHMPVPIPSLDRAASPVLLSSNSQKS
The assay is described as above. The settings on record: protein: recombinant; tags: N-terminal GST; dsDNA, one strand shown. The method in brief: as §1
Consider CCGTAG, for which the binding signal was 1.02 fold enrichment (6-mer frequency, TF over GST control). Still for that read-out and setting: then GCCACG, with 1.03 fold enrichment (6-mer frequency, TF over GST control); and CGAGCG, with 1.01 fold enrichment (6-mer frequency, TF over GST control). AAACGT: the binding signal was 1.06 fold enrichment (6-mer frequency, TF over GST control). The same measure, in the same setting: as for CGGAAT, the figure is 1.01 fold enrichment (6-mer frequency, TF over GST control).

The next assay deals with T2, FEV (Homo sapiens, UniProt Q99581 1-238).
T2 sequence: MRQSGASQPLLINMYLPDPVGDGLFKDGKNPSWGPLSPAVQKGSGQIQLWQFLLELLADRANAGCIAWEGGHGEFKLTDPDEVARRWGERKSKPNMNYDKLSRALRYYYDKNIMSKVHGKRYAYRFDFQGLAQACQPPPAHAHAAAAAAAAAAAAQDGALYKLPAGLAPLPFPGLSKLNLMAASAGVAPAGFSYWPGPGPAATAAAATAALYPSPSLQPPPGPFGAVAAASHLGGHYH
The description is as above. The settings on record: protein: recombinant; tags: N-terminal GST; dsDNA, one strand shown. In outline: as §1
As for CGGCCG, the binding signal is 1.03 fold enrichment (6-mer frequency, TF over GST control).

CGGACA: the binding signal was 1 fold enrichment (6-mer frequency, TF over GST control).

In the case of GGACCG, the binding signal is 1.12 fold enrichment (6-mer frequency, TF over GST control).

A further assay deals with T3, ETV7 (Homo sapiens, UniProt Q9Y603 1-341).
T3 sequence: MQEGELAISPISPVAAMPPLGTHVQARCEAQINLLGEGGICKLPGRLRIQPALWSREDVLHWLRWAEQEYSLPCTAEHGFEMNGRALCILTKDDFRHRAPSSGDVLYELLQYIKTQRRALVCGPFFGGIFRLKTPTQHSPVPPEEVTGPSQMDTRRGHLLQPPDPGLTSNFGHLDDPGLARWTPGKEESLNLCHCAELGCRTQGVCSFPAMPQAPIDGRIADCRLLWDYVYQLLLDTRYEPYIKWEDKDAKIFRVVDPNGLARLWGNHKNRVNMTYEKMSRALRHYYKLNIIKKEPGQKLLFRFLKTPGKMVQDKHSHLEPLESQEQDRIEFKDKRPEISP
The description is as above. To be noted: protein: recombinant; tags: N-terminal GST; dsDNA, one strand shown. The method in brief: as §1
For CAGCGA, the binding signal was 1.01 fold enrichment (6-mer frequency, TF over GST control). On the same count and under the same terms, as for GCGCGG, the figure is 1.01 fold enrichment (6-mer frequency, TF over GST control). Still for that read-out and setting: as for GCCACG, the figure is 1.03 fold enrichment (6-mer frequency, TF over GST control); as for GTGGTG, 1 fold enrichment (6-mer frequency, TF over GST control); as for ACGGGT, 1.01 fold enrichment (6-mer frequency, TF over GST control). As for GGGTAC, the binding signal was 1 fold enrichment (6-mer frequency, TF over GST control). In the case of CACGGT, the binding signal was 1 fold enrichment (6-mer frequency, TF over GST control). For AAAGTG, the binding signal is 1.04 fold enrichment (6-mer frequency, TF over GST control).

In a further assay the target is T4, ELF5 (Homo sapiens, UniProt Q9UKW6-2 1-255).
T4 sequence: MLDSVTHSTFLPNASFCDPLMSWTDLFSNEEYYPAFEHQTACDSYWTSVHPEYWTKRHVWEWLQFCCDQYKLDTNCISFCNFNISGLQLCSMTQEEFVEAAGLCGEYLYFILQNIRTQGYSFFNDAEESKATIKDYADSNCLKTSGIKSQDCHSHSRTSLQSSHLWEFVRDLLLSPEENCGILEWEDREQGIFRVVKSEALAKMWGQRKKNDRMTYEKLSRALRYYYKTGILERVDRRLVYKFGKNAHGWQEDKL
Described as above. To be noted: protein: recombinant; tags: N-terminal GST; dsDNA, one strand shown. The method in brief:
as §1
With AGTAGT, the binding signal is 1.07 fold enrichment (6-mer frequency, TF over GST control).

Turning to GGAAGG, the binding signal is 1 fold enrichment (6-mer frequency, TF over GST control). On the same count and under the same terms, then AGCAGG, with 1.02 fold enrichment (6-mer frequency, TF over GST control); and CAAGGA, with 1.03 fold enrichment (6-mer frequency, TF over GST control). Regarding GAGGAA, the binding signal was 1.11 fold enrichment (6-mer frequency, TF over GST control). On the same count and under the same terms, as for GGGAAG, the figure is 1.24 fold enrichment (6-mer frequency, TF over GST control); as for CGGGAA, 1.06 fold enrichment (6-mer frequency, TF over GST control).

In the case of GGGATG, the binding signal is 1.01 fold enrichment (6-mer frequency, TF over GST control).

As to TCCAGG, the binding signal was 1.01 fold enrichment (6-mer frequency, TF over GST control).
